D3 ag: qHTS of D3 Dopamine Receptor Agonist: qHTS. D3R DiscoveRx beta-arrestin cells, luminescence, 90 min. max activation, %. 0.58% of 410,000 active. AID 652048, 2013; in the data active = max activation above about 30%; also: 0% is about no effect
Target sequence (P35462 whole entry, looked up): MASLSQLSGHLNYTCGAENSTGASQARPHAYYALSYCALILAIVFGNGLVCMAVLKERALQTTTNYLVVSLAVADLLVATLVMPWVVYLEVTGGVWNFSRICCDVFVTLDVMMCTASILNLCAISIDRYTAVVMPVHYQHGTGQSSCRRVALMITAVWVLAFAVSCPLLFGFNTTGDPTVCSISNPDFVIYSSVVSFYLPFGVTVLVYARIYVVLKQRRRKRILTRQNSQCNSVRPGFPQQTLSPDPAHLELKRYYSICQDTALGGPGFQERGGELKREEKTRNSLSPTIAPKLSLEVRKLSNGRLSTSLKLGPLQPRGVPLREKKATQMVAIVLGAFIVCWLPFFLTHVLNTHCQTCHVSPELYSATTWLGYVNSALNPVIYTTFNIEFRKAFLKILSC
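Agonist-mode cell screen: cells plated at 1500/well and incubated overnight at 37 °C, then exposed to library compounds for 90 min at 37 °C. Detection reagent was added for 30–60 min at room temperature, and luminescence was read.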
SW480 rereplic: A quantitative high throughput screen for small molecules that induce DNA re-replication in SW480 colon adenocarcinoma cells. 1.8% of 340,000 active. AID 624297, 2012. Potency, µM (top dose mostly 46.1 µM), for the others: top-dose re-replication activation, hits mostly activators. SW480 DNA re-replication, Hoechst DNA content imaging, 48 h; also: potency is read from the fitted curve at half-maximal effect; % of control where 0% means no effect; nearly all actives have a fitted effect of over 55% in size
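DNA re-replication was detected as more nuclei of elevated Hoechst intensity after 48 hr exposure to compound (23 nL pinned per well of 250 cells).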
MCF10A rereplic: A quantitative high throughput screen for small molecules that induce DNA re-replication in MCF 10a normal breast cells; MCF 10A DNA re-replication, Hoechst nuclear intensity, 48 h; 2.9% of 350,000 active; Potency, µM (highest dose often 46.1 µM), inactives show top-dose activity, positive = re-replication, most hits filed as activators; also: potency is read from the fitted curve at half-maximal effect; % of control where 0% means no effect; nearly all actives have a fitted effect of over 50% in size
KB-V1 MDR tox: qHTS assay for MDR1-selective chemotherapeutics: Primary screen using the drug-selected MDR subline cells KB-V1. KB-V1 MDR cells viability, CellTiter-Glo, 72 h. Potency, µM (doses to about 46.1 µM), hits mostly cytotoxic. 3.4% of 400,000 active. AID 1347076, 2019; also: potency is read from the fitted curve at half-maximal effect; % is scaled to controls: 0 for no effect and ±100 for the full control effect; nearly all actives have a fitted effect of over 60% in size
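KB-V1 cells (P-gp-expressing MDR subline of KB-3-1) in phenol-red-free DMEM with 10% FBS were exposed to library compounds over a concentration series for 72 h at 37 degrees C. Viability read by CellTiter-Glo luminescence; concentration-effect curves fitted after normalization.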
KB-3-1 cytotox: qHTS assay for MDR1-selective chemotherapeutics: Primary screen using the parental adenocarcinoma cell KB-3-1 | AID 1347075, 2019 | Potency, µM (highest dose often 46.1 µM), usual class: cytotoxic | KB-3-1 viability, CellTiter-Glo ATP luminescence, 72 h | 1.4% of 400,000 active; also: potency is read from the fitted curve at half-maximal effect; % is scaled to controls: 0 for no effect and ±100 for the full control effect; nearly all actives have a fitted effect of over 60% in size
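Screening of KB-3-1 cells (DMEM, 10% FBS, phenol-red free) ran from lowest to highest compound concentration; after 72 h at 37 °C viability was read luminescently and curves fitted.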
D3 antag: qHTS of D3 Dopamine Receptor Antagonist: qHTS; max response, negative = inhibition, %; AID 652054, 2013; D3R cells, DiscoveRx beta-arrestin luminescence, antagonist mode; hits give low values; 2.5% of 360,000 active; in the data active = max response below about -50%; inconclusive = no clear call, values can overlap the other calls; also: % is scaled to controls: 0 for no effect and ±100 for the full control effect
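Cells expressing the human receptor were seeded at 1500 cells/well, incubated overnight at 37 degrees C in 5% CO2, then exposed to library compounds with dopamine controls for 90 minutes at 37 degrees C before luminescent detection.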
An asterisk follows results filed as active; i = inactive; ? = inconclusive; nt = no result given; ! = repeats disagree; [ ] = another dose, or the depositor's remark. Shown are actives, neighbours in structure and some others; about 8.9% of the full set was active somewhere. Unless noted, calls follow the shape of the dose curve; as a rule, active = well fitted curve in the direction sought with a large enough effect; inconclusive = small, poorly fitted or top-dose-only effect, or another doubt; inactive = no such curve, though single readings can be large; an effect the other way counts as inactive or inconclusive.

SMILES | D3 ag | SW480 rereplic | MCF10A rereplic | KB-V1 MDR tox | KB-3-1 cytotox | D3 antag
CC(Oc1ccccc1)C(=O)Nc1nnc2n1CCS2 (centres undefined) | -2.7 | nt | nt | nt | nt | nt
COC(=O)CSc1nnc([C@H](Cc2ccccc2)NC(=O)OC(C)(C)C)o1 | 3.7 | -3.4% | -2.7% | i | i | -7.3
Clc1ccc(Cl)c(OCCCCN2CCNCC2)c1 | -19.2 | 4.4% | 9.0% | ? | ? | -11.8
Cc1ccc(S(=O)(=O)c2nnn3c2nc(NC2CCCCC2)c2sccc23)cc1C | 23.3 | nt | nt | nt | nt | nt
CC1CCC(C(C)C)C(OC(=O)Cn2c(-c3ccc(F)cc3)[n+](C)c3ccccc32)C1 (centres undefined) | -13.8 | 16.4µM* | ? | i | ? | -72.1*
S=C1NC[C@H](Cc2ccccc2)N1CC1CCN(CCCCc2ccccc2)CC1 | -41.5 | ? | ? | i | i | -92.6*
COc1ccccc1NC1=C(N2CCCCC2)C(=O)c2ccccc2C1=O | -1.3 | 4.61µM* | 3.26µM* | i | 2.59µM* | -9.7
O=C(Nc1cccnc1Cl)c1ccc(S(=O)(=O)N2CCCCCC2)cc1 | 1.9 | -1.1% | -4.8% | 9.2µM* | i | 8.8
Cc1ccc(S(=O)(=O)N2CC(O)C[C@H]2C(=O)OCC(=O)N2CCN(c3ccc(F)cc3)CC2)cc1C (some centres undefined) | 2.2 | -24.5% | 6.0% | i | ? | 5.8
COc1ccc(-n2cnc3cc(NCc4ccccn4)ccc32)cc1 | -19.5 | 6.0% | ? | ? | i | 5.6
C=CCNC(=S)NNc1nc2c(c(=O)[nH]1)C1(CCCCC1)Cc1ccccc1-2 | 1.3 | ? | 23.1µM* | ? | i | -21.7
O=C(CSc1nc2ccccc2c(=O)n1CCC(=O)N1CCCCC1)NCc1ccccc1 | 1.3 | -1.5% | 17.6% | 2.06µM* | i | 17.4
O=[N+]([O-])c1cc(Cc2ccccc2)cc(C=Nc2ccc(N3CCOCC3)cc2)c1O | -5.0 | -2.4% | ? | i | i | -66.6*
COc1ccc2[nH]c3c(NCCCOC(C)C)ncnc3c2c1 | 4.5 | ? | -10.7% | ? | i | 8.6
CCCCOc1ccc(S(=O)(=O)Nc2ccc(NC(C)=O)cc2)cc1 | 0.2 | -3.4% | 18.7% | 20.6µM* | ? | 18.5
CCCC(O)(c1ccc(CC)cc1)C(CN1CCOCC1)c1ccccc1 (centres undefined) | -1.5 | 0.4% | ? | ? | ? | 12.5
COc1ccc(CNCCSc2nnnn2-c2ccccc2)c(OC)c1 | -21.8 | nt | nt | i | i | nt
COc1cccc(-c2nc(CS(=O)(=O)CC(=O)NC3CCCCCC3)c(C)o2)c1 | -5.8 | -4.1% | 3.7% | i | i | 1.5
Cc1ccnc(NC(=O)c2ccccc2[N+](=O)[O-])c1 | -4.1 | -0.6% | 9.1% | ? | i | 2.0
CCCn1c(NC(=O)c2ccc([N+](=O)[O-])o2)nc2ccccc21 | -9.2 | 20.6µM* | ? | ? | i | 0.0
CCc1cc2ccc(OC)cc2nc1SCC(=O)Nc1cc(C)on1 | 11.2 | 6.7% | 13µM* | i | i | 5.8
O=C(NCc1ccccc1)c1ccc(C(=O)N(C2CCCCC2)C2CCCCC2)cc1 | -18.3 | 8.2% | -1.8% | 23.1µM* | ? | ?
CCc1noc(C)c1C(=O)Nc1ccc(C)c(S(=O)(=O)N2CCCCCC2)c1 | 3.2 | 14.2% | 10.7% | 7.31µM* | i | 7.4
CCc1nn2c(=O)cc(COC(=O)c3cccc(NC(=O)c4cccs4)c3)nc2s1 | 15.7 | nt | nt | nt | nt | nt
Cn1cc(CC(=O)NCCCN2CCOCC2)c2ccccc21 | 9.5 | -15.5% | 0.1% | i | i | 2.8
SMILES | D3 ag | SW480 rereplic | MCF10A rereplic | KB-V1 MDR tox | KB-3-1 cytotox | D3 antag
O=C(CCSc1ccccc1)Nc1ccccc1C(=O)N1CCCC1 | -3.1 | 5.8% | 0.0% | ? | ? | -9.5
COc1ccc2c(c1)[nH]c1c(N3CCSCC3)ncnc12 | 30.3* | -6.0% | ? | ? | i | 70.4
Cc1cc(C)c(OCCN(C)Cc2ccccc2)c(Br)c1 | -38.2 | 6.1% | 7.9% | i | i | -55.8*
O=C(Nc1cccc2c1CCCC2)c1cc([N+](=O)[O-])ccc1Cl | -8.0 | -2.9%[9.22 µM] | ? | ? | 23.1µM* | -2.7
Cn1c(=O)c2c(nc(NCCO)n2CCc2ccccc2)n(C)c1=O | -9.0 | -15.8% | -3.7% | i | 20.6µM* | -18.7
Cn1c(SCC(=O)NC2CCCC2)nnc1-c1ccncc1 | -4.0 | -0.6% | -2.1% | i | i | -8.0
COc1cccc(-c2cc(C(=O)Nc3cc(OC)c(OC)c(OC)c3)on2)c1 | 1.8 | nt | nt | ? | 9.2µM* | nt
Cc1cc(C)cc(-n2c(C)c3c(C)nnc(C)c3c2C)c1 | 3.7 | 23.1µM* | 9.9% | ? | ? | -23.1
Nc1cc2c3ccccc3ccc2c2ccccc12 | 8.7 | 20.6µM* | ? | i | ? | 1.0
CC1CCC/C=C/C(=O)c2c(O)cc(O)cc2CC(=O)O1 (centres undefined) | -50.9 | ? | 1.03µM* | ? | 10.3µM* | -88.8*
Cc1ccc2nc3sc(C(=O)NCc4ccco4)cc3cc2c1 | nt | nt | nt | i | i | nt
C=CCn1c(=O)c2ccc(C(=O)NCc3ccccc3)cc2n(Cc2ccc(C)cc2)c1=O | 2.6 | -8.2% | 21.5% | i | i | 4.0
COc1ccc(NS(=O)(=O)c2cc(Br)cc3c2N(C(=O)C2CC2)CC3)cc1OC | 5.4 | nt | nt | ? | ? | nt
COc1ccc(S(=O)(=O)c2cn(C)c3cc(N4CCOCC4)c(F)cc3c2=O)cc1 | 5.1 | nt | nt | i | i | nt
COc1cc(OC)c(CN2CCN(c3ccc(F)cc3)CC2)cc1Br | -12.0 | 14.2% | 2.5% | 16.4µM* | i | -74.0*

Source: PubChem
